ALOX12 inh = blocks human arachidonate 12S-lipoxygenase; purified 12hLO, xylenol orange hydroperoxide absorbance; Potency, µM (highest dose often 108 µM), usual class: inhibitors; AID 1671190; actives 1.1% (n = 580,000)
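Purified human 12hLO (150 nM final) in 25 mM Hepes, 0.01% Triton X-100, pH 7.0 was preincubated 15 min at room temperature with compound. Then 40 uM arachidonic acid was added, 30 min. Hydroperoxide was read by Fe-XO absorbance ratio 573/405 nm.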
JMJD2A Tudor = inhibitors of human JMJD2A Tudor domain | actives 4.4% (n = 390,000) | Potency, µM (doses to about 114 µM), usual class: inhibitors | AlphaScreen JMJD2A-Tudor / H3K4me3 peptide binding | O75164; further: nearly all actives have a fitted effect of over 50% in size
Sfp PPTase inh = inhibitors of Bacillus subtilis Sfp phosphopantetheinyl transferase | actives 3.5% (n = 310,000) | AID 1490 | Potency, µM, most hits filed as inhibitors | Q9F4F7 | Biochemical Sfp PPTase activity, qHTS;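 further: the enzyme is Sfp with the accession as filed and its product quenches rhodamine fluorescence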
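With Hepes-Na pH 7.6 buffer containing 10 mM MgCl2, Sfp (15 nM) modified BHQ-2-YbbR (12.5 uM) using rhodamine-CoA (5 uM). Two reads 30 minutes apart at 525/598 nm yielded each well's rate.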
HP1b chromo inh = HP1-beta chromodomain-methylated histone interaction inhibition; Potency, µM (series often up to 114 µM), usual class: inhibitors; AlphaScreen HP1-beta / biotin-H3K9me3 peptide binding; actives 0.56% (n = 390,000); P83916; further: nearly all actives have a fitted effect of over 70% in size
Target sequence (P83916 whole entry, looked up): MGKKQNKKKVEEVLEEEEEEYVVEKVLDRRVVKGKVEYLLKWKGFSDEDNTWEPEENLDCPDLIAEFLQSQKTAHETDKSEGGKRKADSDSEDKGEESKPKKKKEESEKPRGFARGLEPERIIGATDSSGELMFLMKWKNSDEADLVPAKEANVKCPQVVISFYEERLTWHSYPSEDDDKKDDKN
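AlphaScreen: HP1-beta (50 nM) preformed 30 min with biotin-H3(1-18)K9me3 peptide (50 nM) in PBS pH 7.4, 0.01% Tween-20. Compound added for 30 min at RT, then streptavidin donor/nickel chelate acceptor beads (10 ug/mL) for 30 min.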
BAZ2B inh = BAZ2B (human) inhibition; actives 4.4% (n = 360,000); AID 504333; Potency, µM (titrated, usually from 114 µM), hits mostly inhibitors; AlphaScreen BAZ2B-H3K14Ac peptide displacement; further: nearly all actives have a fitted effect of over 60% in size
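Multi-concentration screen (max 110 uM) measuring displacement of acetylated histone H3 peptide from BAZ2B by AlphaScreen, using 50 nM protein, 50 nM peptide and 10 ug/mL streptavidin donor plus Ni-chelate acceptor beads.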
G9a inh = blocks human histone lysine methyltransferase G9a. Q96KQ7. G9a H3K9 monomethylation, AlphaScreen, 2 h. AID 504332. actives 8.8% (n = 350,000). Potency, µM (titrated, usually from 102 µM), most hits filed as inhibitors; further: nearly all actives have a fitted effect of over 75% in size
Target sequence (Q96KQ7 913-1193 limits assumed): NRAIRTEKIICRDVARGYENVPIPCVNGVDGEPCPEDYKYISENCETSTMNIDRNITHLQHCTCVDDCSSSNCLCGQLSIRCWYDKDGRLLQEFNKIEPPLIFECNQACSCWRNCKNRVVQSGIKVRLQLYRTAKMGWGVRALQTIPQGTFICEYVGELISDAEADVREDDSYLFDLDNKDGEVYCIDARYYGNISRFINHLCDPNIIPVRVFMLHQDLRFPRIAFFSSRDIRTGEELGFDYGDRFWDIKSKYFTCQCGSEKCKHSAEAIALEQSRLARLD
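Compounds were preincubated with 20 nM G9a for 15 min, after which biotinylated H3K9 peptide (500 nM) and SAM (20 uM) started a 2 h room-temperature reaction. Monomethylated product was quantified by antibody-based AlphaScreen chemiluminescence.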
Hits are given with their value; 0 = inactive; ? = inconclusive; - = no result shown; ! = repeats disagree; [ ] = another dose, or the depositor's remark. Compounds with a hit are over-represented: about 8.7% of the library has one in this group of screens. The call rests on the fitted dose curve; in most records, active means well fitted curve in the direction sought with a large enough effect; inconclusive means small, poorly fitted or top-dose-only effect, or another doubt; inactive means no such curve, though single readings can be large; an effect the other way counts as inactive or inconclusive.

SMILES	ALOX12 inh	JMJD2A Tudor	Sfp PPTase inh	HP1b chromo inh	BAZ2B inh	G9a inh
Cc1cc(C)c2oc(C(=O)Nc3ncc(Cc4ccccc4)s3)cc(=O)c2c1	0	-	-	-	-	-
COc1ccc(-c2cc(C)no2)cc1S(=O)(=O)NCc1ccco1	0	0	-	0	0	?
CCn1c(=O)c(C(=O)Nn2c(C)nc3ccccc3c2=O)c(O)c2ccccc21	0	0	0	0	50µM	0
C=CCNC(=S)/C(=C(\[O-])c1ccc(Cl)cc1)[n+]1ccccc1	0	0	8.9µM	0	0	-
COc1cc(OC)cc(-c2n[nH]c(=S)n2-c2ccc3c(c2)OCCO3)c1	0	4.5µM	0	0	0	3.5µM
C=CCn1c(SCc2nc3sc(C(=O)O)c(C)c3c(=O)[nH]2)nnc1-c1ccccc1	0	25.1µM	0	0	?	?
C#CCOCCOCCOCCNc1nc(N2CCN(C(=O)CCCCCCCCCCNC(=O)[C@H](CCCCN)n3cc(C)nn3)CC2)nc(N2CCN(C(=O)CCCCCCCCCCNC(=O)[C@H](CCCN=C(N)N)n3cc(C[C@@H](C)CC)nn3)CC2)n1	-	56.2µM	-	?	?	0[2.33 µM]
Cc1cc(C)n(Cc2ccc(C(=O)Nc3cccc(Br)c3)o2)n1	?	0	0	0	0	79.4µM
S=c1[nH]nc(-c2ccccc2)n1/N=C/c1cccs1	-	18µM	0	0	0	0.56µM
S=c1[nH]nc(Cc2ccc(Cl)cc2)n1-c1ccc2c(c1)OCCO2	0	?	0	0	?	-
O=C(Nn1cnnc1)c1ccc(Br)cc1	0	-	-	-	-	-
Cc1ccc2c(c1)c1c3n2CCN(C(=O)Cn2c(-c4ccccc4)noc2=O)C3CCC1 (stereo unspecified)	0	0	?	0	0	0
O=C(Cc1c[nH]c2ccccc12)N1CCCN(c2cc(-c3ccc(Br)cc3)[nH]n2)CC1	0	-	-	-	-	-
Cc1ccc(-c2c3c(=O)n(C)c(=O)n(C)c3cn2Cc2cccnc2)cc1	0	0	0	0	0	7.9µM
CCn1cc(C(=O)O)c(=O)c2cc(F)c(N3CCN(C(=S)NC(=O)c4ccccc4F)CC3)cc21	0	?	0	0	?	?
CN(C)CCCN=c1c2ccccc2n(C)c2[nH]c(=O)n(C)c(=O)c12	22µM	-	-	-	-	-
Cc1ccc(S(=O)(=O)Nn2c(C)ccc2C)cc1	?	50µM	56µM	0	?	0[2.33 µM]
CCc1nccn1S(=O)(=O)c1ccc(C)c(C)c1	0	0	0	0	0	45µM
NS(=O)(=O)c1ccc(O)c(NC(=O)c2ccc([N+](=O)[O-])o2)c1	0	50µM	11µM	45µM	0	?
COCCNc1ncc(-c2cccc(F)c2)c2c1OCC2	0	-	-	-	-	-
CN(C)c1ccc(CN(C(=O)COc2ccc(F)cc2)C2CCS(=O)(=O)C2)cc1 (stereo unspecified)	0	0	0	0	?	?
c1ccc2c(Nc3ccc4c(c3)OCCO4)c3c(nc2c1)CCCC3	0	?	50.1µM	0	?	?
CNc1oc(-c2ccc(F)cc2)nc1S(=O)(=O)c1ccccc1	0	0	0	0	0	45µM
CCc1noc(-c2ccn3c(CNC(=O)c4ccccn4)nnc3c2)n1	0	-	-	-	-	-
CCCN(Cc1nc2cc(Cl)ccc2c(=O)[nH]1)C(=O)c1cc(OC)c(OC)c(OC)c1	0	-	-	-	-	-
SMILES	ALOX12 inh	JMJD2A Tudor	Sfp PPTase inh	HP1b chromo inh	BAZ2B inh	G9a inh
NS(=O)(=O)c1ccc(-c2ccc(C=C3C(=O)c4ccccc4C3=O)o2)cc1	0	0	0	0	0	0
Clc1ccc(-c2nc(CN3CCCC3c3ccsc3)co2)cc1 (stereo unspecified)	0	-	-	-	-	-
COc1ccc(NC(=O)Cn2nnc(C(=O)NCc3cccs3)c2N)c(OC)c1	0	22µM	0	0	0	0
CCOC(=O)CNC(=O)CSc1nc(-c2ccc(C)cc2)ns1	0	0	0	0	0	50µM
Cn1c(=O)n(C)c2cc(NS(=O)(=O)c3ccc(F)cc3)c(NCc3ccccc3)cc21	0	?	-	0	0	11µM
CN(Cc1ccccc1)C(=O)Cc1cccn1-c1ccc(F)cc1	0	-	-	-	-	-
O=C(NCC1CCN(c2cc(-c3ccc(Cl)cc3)[nH]n2)CC1)c1ccc[nH]1	0	-	-	-	-	-
O=C(CCCn1c(SCC(=O)c2ccc(O)c(O)c2)nc2ccccc2c1=O)NCC1CCCO1 (stereo unspecified)	1.78µM	31.6µM	0	0	?	35.5µM
N#Cc1ccc(SCc2ccccc2)cc1SCc1ccccc1	0	-	-	-	-	-
COc1cc(N2CCCC2)c(OC)cc1/C=C(/C#N)c1cccc(F)c1	-	20µM	?	?	22µM	?
Nc1cc2nn(-c3ccccc3)nc2cc1Cl	5.6µM	0	40µM	0	0	?
COc1cc2ncnc(NCc3ccc4c(c3)OCO4)c2cc1OC	0	0	0	0	0	0[12.7 µM]
O=C(COC(=O)C(c1ccccc1)c1ccccc1)NCc1ccco1	0	0	0	0	?	0
O=C(NCc1ccco1)c1ccc(-c2ccccc2Cl)o1	0	0	0	0	?	56.2µM
Cc1nnc(-c2cc(-c3ccc([S+](C)(=O)[O-])cc3)ccn2)n1Cc1ccccc1	0	-	-	-	-	-
C=CCN1CCN(c2nc3ccccc3nc2C#N)CC1	0	-	56.2µM!	-	-	0
CCn1c(CNS(=O)(=O)c2ccc(Br)cc2)n[nH]c1=S	0	22µM	0	0	0	35µM
O=C(COc1ccc(Cl)cc1Cl)OCC(=O)c1ccc(Br)cc1	0	-	-	-	-	-
Cc1cccc(NC(=O)CNC(=O)Cn2c(=O)n(C)c3ccccc32)c1C	0	-	-	-	-	-
Oc1cccc(/C=N/Nc2cc(N3CCCC3)nc(N3CCCC3)n2)c1	?	56.2µM	0	?	44.7µM	0
CCCCC(=O)c1ccc(OC(=O)c2ccc([N+](=O)[O-])cc2)cc1	0	50µM	-	?	-	-
N#Cc1cccc(NC(=S)O[C@@H]2CO[C@H]3[C@@H]2OC[C@@H]3n2nnnc2SCc2ccco2)c1	0	-	-	-	-	-
COc1ccc(-c2noc(C(=O)NC3CC3)c2[C@H](C)O)cc1	0	-	-	-	-	-
CCOc1ccc(-n2nc(C(=O)Nc3ccc4c(c3)OCCO4)c3ccccc3c2=O)cc1	0	-	-	-	-	-
O=C(Nc1ccc(Cl)cc1)[C@@H]1[C@@H]2C(=O)N(c3ccc4ccccc4c3)C(=O)[C@@H]2[C@H]2C=CC=NN21	17.8µM	63.1µM	39.8µM	0	?	3.16µM
C/C(=N\Nc1ccc(Cl)c(C(=O)O)c1)c1ccc(N2CCOCC2)cc1	?	0	0	0	0	40µM
COc1ccc(OCc2nc(C#N)c(NCc3ccco3)o2)cc1	0	-	-	-	-	-
CCOC(=O)C1=C(C)NC(=O)NC1C (stereo unspecified)	0	0	0	0	0	0[12.7 µM]
Cc1ccc(C(=O)CC2(O)C(=O)N(Cc3ccccc3)c3ccccc32)c(C)c1 (stereo unspecified)	0	39.8µM	-	?	10µM	2.24µM
c1ccc(C2=NOC3(CCN(CC4CC4)CC3)C2)cc1	0[12.5 µM]	-	-	-	-	-

High-throughput results: PubChem, National Center for Advancing Translational Sciences (NCATS)
